SENP8 block-1 – SENP8 (human) protease inhibition | Q96LD8 | recombinant SENP8, Nedd8 substrate fluorescence | inhibition, % at 20 µM | 360,000 compounds, 0.64% hits; in the data active means inhibition mostly above about 40%, no sharp cut-off; inactive means mostly below about 27%
SENP8 block-2 – SENP8 protease inhibition; 330,000 compounds, 1.2% hits; AID 2540; purified SENP8, Z-RLRGG-aminoluciferin cleavage, luminescence; inhibition, % at 10 µM; Q96LD8; in the data active means inhibition above about 50%
SENP6 inh – blocks the human protease SENP6 | Q9GZR1 | Recombinant SENP6 catalytic domain, aminoluciferin luminescence | inhibition, % at 10 µM | 330,000 compounds, 1.8% hits | AID 2599;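 active means inhibition above about 50% at the single tested dose, limit read from the data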;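 further: plate controls were DMSO wells with enzyme for no effect and DMSO wells lacking enzyme for full effect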
SENP7 inh – SENP7 protease inhibition. 330,000 compounds, 1.5% hits. AID 434973. Q9BQF6. inhibition, % at 5 µM. recombinant SENP7, Z-RLRGG-aminoluciferin luminescence, 40 min;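 active means inhibition above about 50% at the single test dose, limit read from the data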;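 further: plate controls were DMSO with enzyme for no effect and no enzyme buffer wells for full effect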
AHR act – activators of human aryl hydrocarbon receptor. 320,000 compounds, 2.5% hits. AHR-responsive luciferase reporter cells, luminescence. AID 2796. activation, % at 5 µM. P35869; in the data active means activation above about 47%;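 further: 0% = vehicle wells and 100% = reference agonist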
Target sequence (P35869 whole entry, looked up): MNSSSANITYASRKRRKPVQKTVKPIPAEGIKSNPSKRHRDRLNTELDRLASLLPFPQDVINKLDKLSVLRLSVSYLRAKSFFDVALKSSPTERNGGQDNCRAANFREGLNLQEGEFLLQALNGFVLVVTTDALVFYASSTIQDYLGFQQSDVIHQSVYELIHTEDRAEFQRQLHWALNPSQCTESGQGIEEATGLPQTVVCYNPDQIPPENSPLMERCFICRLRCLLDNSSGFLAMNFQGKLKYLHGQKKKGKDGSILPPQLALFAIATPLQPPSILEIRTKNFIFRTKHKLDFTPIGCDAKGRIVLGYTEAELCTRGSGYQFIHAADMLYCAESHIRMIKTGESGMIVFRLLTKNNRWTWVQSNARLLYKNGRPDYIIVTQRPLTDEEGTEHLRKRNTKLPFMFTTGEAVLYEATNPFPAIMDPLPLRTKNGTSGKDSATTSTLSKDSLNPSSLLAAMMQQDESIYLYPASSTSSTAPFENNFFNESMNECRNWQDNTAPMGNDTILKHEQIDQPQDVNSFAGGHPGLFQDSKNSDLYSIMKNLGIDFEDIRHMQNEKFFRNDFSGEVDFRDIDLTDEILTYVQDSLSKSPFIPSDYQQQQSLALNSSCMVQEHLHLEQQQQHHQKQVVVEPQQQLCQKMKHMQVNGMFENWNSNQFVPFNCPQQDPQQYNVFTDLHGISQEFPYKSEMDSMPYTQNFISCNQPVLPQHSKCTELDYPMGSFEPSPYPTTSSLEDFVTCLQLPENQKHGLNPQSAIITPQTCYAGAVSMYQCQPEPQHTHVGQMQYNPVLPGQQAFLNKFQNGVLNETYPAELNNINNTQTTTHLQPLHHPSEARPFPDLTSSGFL
EBI2 antag – EBI2 (human) antagonism. P32249. EBI2 beta-arrestin recruitment, luminescence, 7a,25-OHC stimulated. inhibition, % at 5 µM. 360,000 compounds, 0.81% hits; in the data active means inhibition above about 38%;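 further: enzyme fragment complementation signal reports receptor beta-arrestin coupling in cells; 0% = agonist plus DMSO wells and 100% = wells without agonist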
* hit, by the source's call; i = inactive; . = no result shown. Shown are actives, neighbours in structure and some others; about 5% of the full set was active somewhere.

SMILES	SENP8 block-1	SENP8 block-2	SENP6 inh	SENP7 inh	AHR act	EBI2 antag
COC(=O)Nc1ccc(N2CCOCC2)c(S(=O)(=O)N2CCOCC2)c1	8.3	12.0	-6.6	3.0	2.0	-0.3
CC(C)c1ccc(/C=N\NC(=O)c2ccc(Cn3cccn3)o2)cc1	-8.5	2.4	1.0	3.3	22.5	-3.3
CN(Cc1ccccc1Br)C(=O)CN1C(=O)NC2(CCCCCC2)C1=O	8.1	-1.2	-3.2	7.9	-0.9	-5.3
CCOC(=O)c1sc(=NC(=O)c2ccccc2Br)n(C)c1C	-69.2	-10.8	-16.1	7.9	2.9	-5.2
CC1(C(=O)NS(=O)(=O)c2cccc(Cl)c2)CCN1C(=O)CC1CC1 (stereo unspecified)	17.8	.	.	.	.	6.4
CCOC(=O)C1=CC[C@@H](c2ccccc2C(F)(F)F)N(S(=O)(=O)c2ccc(C)cc2)[C@H]1c1ccc(C#N)cc1	23.5	.	.	.	.	11.3
CC(=O)c1ccc(NC(=S)N2CCN(CCN3C(=O)c4cccc5cccc(c45)C3=O)CC2)cc1	-21.8	16.9	8.4	11.5	122.4*	-3.7
O=[N+]([O-])c1cccc(OCC(O)CN2CCN(S(=O)(=O)c3cc(Cl)ccc3Cl)CC2)c1 (stereo unspecified)	3.5	11.4	0.5	6.5	1.4	25.6
Cc1ccc(/C=N/NC(=O)c2ccccc2OCc2cccc(Br)c2)o1	-22.4	6.7	0.9	1.0	7.0	4.0
CNC(=S)N1N=C(c2ccc(C)cc2)CC1c1cc(OC)ccc1OC (stereo unspecified)	5.9	-0.5	-2.5	-1.6	3.1	-1.6
Cc1ccc(C(=O)N2C(=O)c3cccc(N)c3C2=O)o1	-108.4	-1.6	82.3*	3.8	20.4	-1.5
CC(C)(C)c1ccc(-c2nc(N)nc(N)n2)cc1	22.0	-2.3	-4.3	-4.7	13.1	6.0
O=C(/C(N=Nc1cccc([N+](=O)[O-])c1)=C(/O)c1ccc(Br)cc1)C(F)(F)F	28.7	-9.7	-7.1	0.7	2.5	15.5
O=C(NN=C1CCCCC1)c1ccccc1-n1cccc1	-9.2	0.7	-4.9	2.7	48.5*	2.0
Nc1c(C(=O)N/N=C/c2cccnc2)cnn1-c1ccccc1	10.5	-2.9	8.1	9.9	50.9*	-3.4
CN1CCN(C2=C(NS(=O)(=O)c3cccs3)C(=O)c3ccccc3C2=O)CC1	30.1	9.1	16.7	7.3	-3.0	-7.7
CCn1c2ccccc2c2cc(NC(=O)c3cc(OC)cc(OC)c3)ccc21	-5.4	-1.6	-18.9	-1.4	44.8	1.0
CNC(=S)N1N=C(c2ccc(C)cc2)CC1c1ccc(OC)cc1 (stereo unspecified)	21.2	-4.8	-4.5	6.7	4.0	87.0*
O=C1NC[C@@H](CCCCN2C[C@H](Cc3ccccc3)N(Cc3ccccc3)C(=O)C2=O)N(Cc2ccccc2)C1=O	13.5	.	.	.	.	1.8
CC(c1ccon1)N(C)Cc1cn[nH]c1-c1ccc(-c2ccccc2)cc1 (stereo unspecified)	0.2	0.8	-4.7	0.2	61.2*	30.9
O=C(CCSc1ccccc1)Nc1nc2c(s1)COc1ccccc1-2	-33.6	-3.6	-7.1	-10.1	52.0*	4.6
Cc1cc(C(=O)Cn2nc(C(=O)O)c3ccccc3c2=O)c(C)n1CCc1ccc(F)cc1	25.8	2.7	-16.6	5.2	14.4	10.6
O=C1c2cc(CO)cc(O)c2C(=O)c2c(O[C@@H]3OC(CO)[C@@H](O)[C@@H](O)[C@@H]3O)cccc21 (stereo partly specified)	54.0*	-4.9	8.1	-1.2	-0.1	-21.8
Cc1ccc(N=Nc2c(N)[nH]n3c(=O)cc(-c4ccccc4)nc23)cc1	74.1*	4.2	0.8	2.1	4.1	3.2
COc1ccccc1C(=O)NCC[N+](C)(C)C	1.8	.	.	.	.	-3.6
SMILES	SENP8 block-1	SENP8 block-2	SENP6 inh	SENP7 inh	AHR act	EBI2 antag
COc1ccc(CNC(=O)c2c(N)n(CCCN3CCOCC3)c3nc4ccccc4nc23)cc1	-300.9	71.0*	68.4*	44.1	-3.8	6.3
COc1ccc(-n2c(SCC(=O)NCC3CCCO3)nc3c([nH]c4ccccc43)c2=O)cc1 (stereo unspecified)	-27.4	-3.5	-11.9	5.8	7.6	12.9
O=C(NC(=S)Nc1cccc2cccnc12)c1cccs1	-7.9	-10.3	-3.6	5.0	69.5*	13.3
COC(=O)CSc1nnc(CNC(=O)c2cc(OC)cc(OC)c2)n1-c1ccc(F)cc1	18.8	1.0	5.6	-1.8	1.1	-4.3
CC(C)n1nnnc1C1c2ccccc2C(=O)N1Cc1ccc(F)cc1 (stereo unspecified)	11.7	.	.	.	.	7.2
Nc1cccc2c1C(=O)N(C(=O)c1cccc(S(=O)(=O)N3CCCC3)c1)C2=O	i	1.0	-4.3	0.1	7.7	0.2
CCN(CC)P(=O)(Nc1ccc(C)cc1Br)c1ccc(N(C)C)cc1NC(=O)c1ccco1 (stereo unspecified)	-8.4	-6.1	-2.2	-5.0	48.6*	0.6
O=C(/C=C/c1ccc(Br)cc1)c1ccc(NC2=NCCCS2)cc1	-2.5	-46.3	-38.9	-9.3	3.5	78.2*
Brc1ccc(-c2nnc3sc(CNCc4ccc5c(c4)OCO5)cn23)cc1	12.4	4.7	-4.4	1.0	65.4*	36.5
CC(C)n1cc(/C=C2/NC(=O)N(c3cccc(Cl)c3)C2=O)c2ccccc21	-95.2	10.6	-5.6	0.3	63.3*	10.7
Cc1nc(-c2ccccc2)sc1-c1n[nH]c(=S)n1C	-324.1	-12.2	-2.2	-0.8	93.5*	1.6
Cc1c(C(=O)NCc2ccccn2)oc2ccccc12	-2.4	-14.4	2.6	-10.3	59.5*	4.0
O=[N+]([O-])c1ccc(Oc2cccc3cccnc23)c([N+](=O)[O-])c1	23.8	-8.2	-10.3	-1.7	53.1*	21.1
c1ccc(-[n+]2nc(Nc3cccc4ccccc34)sc2-c2c3ccccc3cc3ccccc23)cc1	5.1	6.7	10.9	15.7	62.3*	-49.8
CCOc1ccccc1NC(=O)c1nc(S(=O)(=O)Cc2cccc(C)c2)ncc1Cl	16.3	-7.7	-4.3	7.5	36.8	73.1*
CC1(C)CC(=O)C2=C(C1)Nc1ccccc1NC2c1ccc([N+](=O)[O-])cc1 (stereo unspecified)	15.3	-10.9	-13.2	-5.1	-1.7	0.0
COc1ccccc1-c1nn2c(=O)cc(C)nc2s1	-239.4	-13.6	-12.9	-5.8	62.2*	-6.8
O=C(Cc1cccs1)Nc1nc2c(ccc3ccccc32)s1	19.9	-15.5	-16.4	-5.8	60.5*	5.9
COc1cccc(C(=O)Cn2c(NCCO)nc3ccccc32)c1	22.8	-1.7	-16.8	-1.8	5.2	0.0
Cn1c(=O)c2c(nc(Oc3cccc(Br)c3)n2C)n(C)c1=O	5.7	2.8	18.6	6.7	47.9*	-0.5
CCOC(=O)c1nn(-c2ccccc2)c(=O)c2c(NC(C)=O)scc12	-109.1	5.8	-14.1	-5.1	1.5	0.6
N#Cc1ccc(-c2nc3ccc(Cl)cn3c2Cc2ccccc2)cc1	-332.7	.	.	.	.	18.5
COc1ccc(N2CC(C(=O)N[C@@H](C)C(=O)NC3CCCC3)CC2=O)cc1 (stereo partly specified)	11.2	-9.7	8.8	-13.7	2.4	1.2
CSc1cccc(-n2cc(-c3ccc4c(c3)OCO4)[nH]c2=O)c1	-23.0	.	.	.	51.0*	8.8
O=C(Nc1ccccc1O)c1ccccc1O	6.5	-4.7	11.2	15.1	131.4*	-6.9
S=c1[nH]nc(-c2ccc(Cl)cc2)n1/N=C/c1cccs1	35.4	1.2	4.6	8.1	75.2*	8.2
C=CC[C@H](CC(=O)NCCO)C(=O)N[C@H](COC(=O)[C@H](CC=C)CC(=O)OC(C)(C)C)Cc1c[nH]c2ccccc12	8.0	6.2	-9.1	-1.8	-0.8	1.8

Compound activity: PubChem BioAssay, several laboratories
